Experimental data published in PubChem BioAssay AID1159580 (chemical genetic matrix, 2015).
In all, about 5,500 compounds went through this assay and about 2,000 (36%) were called active. About 18% were inconclusive and are not listed. Rule as the data show it: active = normalized growth mostly below about 0.91 (no sharp cut-off); inconclusive = no clear call, values can overlap the other calls; inactive = mostly above about 0.92. The list shows a part of the results.

Experiment: chemical genetic growth profiling, strain panel (AID 1159580);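 also: tested at 20 µM; growth read once vehicle control cultures reached saturation at 30 °C; 1 = growth at the plate median or of vehicle wells; lower values mean less growth of the strain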
Conditions: S. cerevisiae deletion strains, growth OD

Measured: normalized growth

O=C1OC2(c3ccc(O)cc3Oc3cc(O)ccc32)c2ccccc21
inactive: locus YAL021C, strain ccr4, stronger effect = lower value 1.02 | locus YAL026C, strain drs2, stronger effect = lower value 0.997 | locus YAL030W, strain snc1, stronger effect = lower value 1.01 | locus YBL061C, strain skt5, stronger effect = lower value 1.01 | locus YBR009C, strain hhf1, stronger effect = lower value 0.995 | locus YBR023C, strain chs3, stronger effect = lower value 1.02 | locus YBR171W, strain sec66, stronger effect = lower value 1.04 | locus YBR231C, strain swc5, stronger effect = lower value 1 | locus YBR279W, strain paf1, stronger effect = lower value 1.01 | locus YCL011C, strain gbp2, stronger effect = lower value 1.02 | locus YCL016C, strain dcc1, stronger effect = lower value 1 | locus YCL069W, strain vba3, stronger effect = lower value 1.02 | locus YCR088W, strain abp1, stronger effect = lower value 1.03 | locus YDL005C, strain med2, stronger effect = lower value 1.02 | locus YDL040C, strain nat1, stronger effect = lower value 1.01 | locus YDR001C, strain nth1, stronger effect = lower value 1.03 | locus YDR069C, strain doa4, stronger effect = lower value 1.01 | locus YDR137W, strain rgp1, stronger effect = lower value 0.994 | locus YDR159W, strain sac3, stronger effect = lower value 0.986 | locus YDR195W, strain ref2 1.03 | locus YDR297W, strain sur2, stronger effect = lower value 1.02 | locus YDR334W, strain swr1, stronger effect = lower value 0.989 | locus YDR335W, strain msn5, stronger effect = lower value 1.01 | locus YDR392W, strain spt3, stronger effect = lower value 0.976 | locus YEL003W, strain gim4, stronger effect = lower value 1.01 | locus YEL037C, strain rad23, stronger effect = lower value 1.01 | locus YEL061C, strain CIN8 (second series), stronger effect = lower value 1.01 | locus YER015W, strain faa2, stronger effect = lower value 1.01 | locus YER016W, strain bim1, stronger effect = lower value 0.994 | locus YER111C, strain swi4, stronger effect = lower value 1.01 | locus YER155C, strain BEM2 (second series), stronger effect = lower value 1.02 | locus YFR010W, strain ubp6, stronger effect = lower value 1.02 | locus YGL167C, strain pmr1, stronger effect = lower value 1.02 | locus YGL173C, strain kem1, stronger effect = lower value 1.01 | locus YGL227W, strain vid30, stronger effect = lower value 1.02 | locus YGL240W, strain doc1, stronger effect = lower value 0.973 | locus YGL253W, strain hxk2, stronger effect = lower value 1.02 | locus YHR013C, strain ard1, stronger effect = lower value 1.04 | locus YHR027C, strain rpn1, stronger effect = lower value 1.01 | locus YHR030C, strain SLT2, stronger effect = lower value 0.978 | locus YHR079C, strain IRE1, stronger effect = lower value 0.974 | locus YHR142W, strain chs7, stronger effect = lower value 1.04 | locus YJL092W, strain hpr5, stronger effect = lower value 1.02 | locus YJL095W, strain BCK1 (second series), stronger effect = lower value 1.01 | locus YJL095W, strain BCK1, stronger effect = lower value 1.02 | locus YJL115W, strain asf1, stronger effect = lower value 1.01 | locus YJL129C, strain trk1, stronger effect = lower value 1.04 | locus YJL154C, strain vps35, stronger effect = lower value 1.02 | locus YJL164C, strain tpk1, stronger effect = lower value 1 | locus YJL166W, strain qcr8, stronger effect = lower value 1 | locus YJR066W, strain TOR1, stronger effect = lower value 0.938 | locus YKL160W, strain elf1, stronger effect = lower value 1.02 | locus YKR026C, strain gcn3, stronger effect = lower value 1.02 | locus YKR091W, strain srl3, stronger effect = lower value 1.02 | locus YLL001W, strain dnm1, stronger effect = lower value 0.997 | locus YLL026W, stronger effect = lower value 0.999 | locus YLL041C, strain sdh2, stronger effect = lower value 1.01 | locus YLR027C, strain aat2, stronger effect = lower value 1.01 | locus YLR113W, strain HOG1, stronger effect = lower value 0.98 | locus YLR221C, strain rsa3, stronger effect = lower value 0.999 | locus YLR258W, strain gsy2, stronger effect = lower value 1.01 | locus YLR262C, strain YPT6 (second series), stronger effect = lower value 1 | locus YLR320W, strain mms22, stronger effect = lower value 1 | locus YLR342W, strain FKS1, stronger effect = lower value 0.992 | locus YLR357W, strain rsc2, stronger effect = lower value 1.01 | locus YLR370C, strain arc18, stronger effect = lower value 1.01 | locus YLR384C, strain iki3, stronger effect = lower value 1.02 | locus YML120C, strain ndi1, stronger effect = lower value 1.04 | locus YMR058W, strain fet3, stronger effect = lower value 1.01 | locus YMR125W, strain sto1, stronger effect = lower value 1.02 | locus YMR129W, stronger effect = lower value 1.02 | locus YMR205C, strain PFK2, stronger effect = lower value 1.02 | locus YMR231W, strain pep5, stronger effect = lower value 1.02 | locus YNL071W, strain lat1, stronger effect = lower value 1.01 | locus YNL183C, strain NPR1, stronger effect = lower value 0.951 | locus YNL209W, strain ssb2, stronger effect = lower value 1.02 | locus YNL248C, strain rpa49, stronger effect = lower value 1 | locus YNL322C, strain KRE1 (second series), stronger effect = lower value 0.99 | locus YNR049C, strain mso1, stronger effect = lower value 1.02 | locus YOR001W, strain rrp6, stronger effect = lower value 1.01 | locus YOR070C, strain gyp1, stronger effect = lower value 1.01 | locus YOR080W, strain dia2, stronger effect = lower value 1.02 | locus YOR083W, strain WHI5, stronger effect = lower value 0.98 | locus YOR106W, strain vam3, stronger effect = lower value 1.02 | locus YOR231W, strain MKK1, stronger effect = lower value 0.971 | locus YOR265W, strain rbl2, stronger effect = lower value 1.01 | locus YOR270C, strain vph1, stronger effect = lower value 0.991 | locus YOR290C, strain snf2, stronger effect = lower value 1 | locus YPL051W, strain arl3, stronger effect = lower value 0.997 | locus YPL078C, strain atp4, stronger effect = lower value 0.992 | locus YPL106C, strain sse1, stronger effect = lower value 0.987 | locus YPL240C, strain hsp82, stronger effect = lower value 1.01 | locus YPL256C, strain CLN2, stronger effect = lower value 0.99
